Measured values taken from PubChem BioAssay (NCATS).
Results filed as inconclusive are left out. Active and inactive are the calls of the source. Unless noted, calls come from the whole dose curve; as a rule, active = well fitted curve in the direction sought with a large enough effect; inconclusive = small, poorly fitted or top-dose-only effect, or another doubt; inactive = no such curve, though single readings can be large; an effect the other way counts as inactive or inconclusive.

How the values were obtained:
[1] = target: Rap guanine nucleotide exchange factor 3 (Homo sapiens) (UniProt O95398); assay: Confirmatory qHTS for antagonist of cAMP-regulated guanine nucleotide exchange factor 3 (EPAC1) (AID 1645880); note: nearly all actives have a fitted effect of over 55% in size; note: potency is the fitted concentration of half-maximal effect
Chain of Rap guanine nucleotide exchange factor 3 (Homo sapiens) (O95398 whole entry, looked up): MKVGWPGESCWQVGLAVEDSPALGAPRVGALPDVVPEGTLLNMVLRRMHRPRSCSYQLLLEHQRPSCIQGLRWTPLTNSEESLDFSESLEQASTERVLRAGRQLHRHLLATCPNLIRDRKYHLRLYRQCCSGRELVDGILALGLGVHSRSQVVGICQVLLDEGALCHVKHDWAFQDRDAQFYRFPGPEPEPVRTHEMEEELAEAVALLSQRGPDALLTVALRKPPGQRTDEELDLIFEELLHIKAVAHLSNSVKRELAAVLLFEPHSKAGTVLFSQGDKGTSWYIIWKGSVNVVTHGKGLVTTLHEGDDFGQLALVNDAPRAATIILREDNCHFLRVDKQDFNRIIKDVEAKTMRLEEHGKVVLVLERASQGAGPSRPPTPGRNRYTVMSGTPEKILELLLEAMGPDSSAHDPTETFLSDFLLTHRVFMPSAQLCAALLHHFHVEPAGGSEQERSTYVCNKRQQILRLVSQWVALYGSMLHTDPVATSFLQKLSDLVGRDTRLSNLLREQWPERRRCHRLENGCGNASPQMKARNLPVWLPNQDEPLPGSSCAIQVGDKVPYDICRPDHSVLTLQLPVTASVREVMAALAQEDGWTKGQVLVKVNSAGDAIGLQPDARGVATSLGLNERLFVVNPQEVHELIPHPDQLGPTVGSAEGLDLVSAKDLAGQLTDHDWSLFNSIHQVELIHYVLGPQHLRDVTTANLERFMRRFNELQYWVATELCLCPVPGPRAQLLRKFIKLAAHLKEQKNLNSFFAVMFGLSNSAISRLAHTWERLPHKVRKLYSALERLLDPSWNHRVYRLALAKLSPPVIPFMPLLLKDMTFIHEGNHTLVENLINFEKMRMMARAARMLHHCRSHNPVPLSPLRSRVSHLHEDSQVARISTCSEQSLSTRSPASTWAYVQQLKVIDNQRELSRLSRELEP
How it was run: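 Released BODIPY-GDP fluoresces less than Rap1-bound BODIPY-GDP; the signal is followed at 480/540 nm at 5-min intervals over 30 min, after 5 min at room temperature. Reactions contain 100 nM EPAC1, 250 nM RAP1B-BODIPY-GDP and 50 uM GDP; results are normalized to ATA and DMSO.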

[2] = target: Rap guanine nucleotide exchange factor 3 (Homo sapiens) (UniProt O95398); assay: Confirmatory qHTS for agonist of cAMP-regulated guanine nucleotide exchange factor 3 (EPAC1) (AID 1645881); note: nearly all actives have a fitted effect of over 75% in size; note: potency is the fitted concentration of half-maximal effect;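 for activation: EPAC1 catalysed release of BODIPY-GDP from Rap1B seen as fluorescence loss; 100% = effect of cAMP agonist control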
[3] = target: Rap guanine nucleotide exchange factor 4 (Homo sapiens) (UniProt Q8WZA2); assay: Confirmatory qHTS for agonist of cAMP-regulated guanine nucleotide exchange factor 4 (EPAC2) (AID 1645884);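 note: nucleotide exchange releases bodipy-GDP from Rap1 and this lowers its fluorescence; nearly all actives have a fitted effect of over 65% in size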; note: potency is the fitted concentration of half-maximal effect; for activation: % is set by controls: 0 for no effect and ±100 for the full control effect
Chain of Rap guanine nucleotide exchange factor 4 (Homo sapiens) (Q8WZA2 whole entry, looked up): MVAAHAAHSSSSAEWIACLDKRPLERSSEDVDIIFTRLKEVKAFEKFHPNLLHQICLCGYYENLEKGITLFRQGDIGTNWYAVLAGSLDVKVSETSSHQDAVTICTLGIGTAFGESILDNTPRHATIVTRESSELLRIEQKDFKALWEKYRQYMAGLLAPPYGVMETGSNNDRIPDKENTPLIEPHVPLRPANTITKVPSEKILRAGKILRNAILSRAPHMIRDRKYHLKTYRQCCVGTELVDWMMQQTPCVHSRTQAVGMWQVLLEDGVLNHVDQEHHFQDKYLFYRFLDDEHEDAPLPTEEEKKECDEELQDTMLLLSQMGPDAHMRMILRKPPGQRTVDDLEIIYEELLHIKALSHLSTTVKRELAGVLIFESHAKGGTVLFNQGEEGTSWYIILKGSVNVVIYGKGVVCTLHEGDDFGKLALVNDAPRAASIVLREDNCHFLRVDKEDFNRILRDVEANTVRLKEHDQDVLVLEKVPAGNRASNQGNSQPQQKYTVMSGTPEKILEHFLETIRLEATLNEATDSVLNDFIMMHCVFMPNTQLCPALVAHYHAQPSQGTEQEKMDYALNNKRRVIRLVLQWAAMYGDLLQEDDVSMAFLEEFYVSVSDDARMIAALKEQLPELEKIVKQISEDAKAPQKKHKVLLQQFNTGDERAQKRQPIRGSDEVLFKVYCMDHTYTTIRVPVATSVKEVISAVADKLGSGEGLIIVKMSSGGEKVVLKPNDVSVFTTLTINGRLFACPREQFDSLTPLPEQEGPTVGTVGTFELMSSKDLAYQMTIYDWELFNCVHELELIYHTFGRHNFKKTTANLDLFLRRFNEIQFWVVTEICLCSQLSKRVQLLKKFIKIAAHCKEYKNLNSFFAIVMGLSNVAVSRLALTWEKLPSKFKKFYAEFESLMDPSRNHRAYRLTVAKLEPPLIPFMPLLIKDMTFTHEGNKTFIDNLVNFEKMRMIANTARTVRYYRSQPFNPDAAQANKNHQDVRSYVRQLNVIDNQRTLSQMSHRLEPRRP

[4] = target: Rap guanine nucleotide exchange factor 3 (Homo sapiens) (UniProt O95398); assay: Counterscreen qHTS for antagonist of cAMP-regulated guanine nucleotide exchange factor 3 (EPAC1) (AID 1645888); note: % of control where 0% means no effect
How it was run: (§1)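 Measured: fluorescence of BODIPY-GDP bound to Rap1B, which falls as exchange proceeds. Conditions include 50 uM competing GDP, 5 and 30 min reads, and a later cAMP challenge for antagonist detection.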

[5] = target: Rap guanine nucleotide exchange factor 4 (Homo sapiens) (UniProt Q8WZA2); assay: Confirmatory qHTS for antagonist of cAMP-regulated guanine nucleotide exchange factor 4 (EPAC2) (AID 1645885); note: nearly all actives have a fitted effect of over 25% in size; for activity change, negative = inhibition: % is set by controls: 0 for no effect and ±100 for the full control effect
[6] = target: Rap guanine nucleotide exchange factor 3 (Homo sapiens) (UniProt O95398); assay: Counterscreen qHTS for agonist of cAMP-regulated guanine nucleotide exchange factor 3 (EPAC1) (AID 1645889); note: nearly all actives have a fitted effect of over 40% in size; note: potency is the fitted concentration of half-maximal effect; for activation: % of control where 0% means no effect
How it was run: as §1

[7] = qHTS for Inhibitors of the vitamin D receptor (VDR): Hit Validation using a Texas Red Assay (AID 602201); note: potency is the fitted concentration of half-maximal effect
How it was run: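 Fluorescence polarization (Ex 595/Em 615 nm) of Texas Red (7 nM) with 1.5 uM VDR-LBD and LG19078 (final concentrations). Compounds were incubated for 2 hours at room temperature.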

[8] = target: Cytochrome P450 3A4 (Homo sapiens) (UniProt P08684); assay: qHTS Assay for Inhibitors and Substrates of Cytochrome P450 3A4 (AID 884); note: potency is the fitted concentration of half-maximal effect; nearly all actives have a fitted effect of over 50% in size
Chain of Cytochrome P450 3A4 (Homo sapiens) (P08684 whole entry, looked up): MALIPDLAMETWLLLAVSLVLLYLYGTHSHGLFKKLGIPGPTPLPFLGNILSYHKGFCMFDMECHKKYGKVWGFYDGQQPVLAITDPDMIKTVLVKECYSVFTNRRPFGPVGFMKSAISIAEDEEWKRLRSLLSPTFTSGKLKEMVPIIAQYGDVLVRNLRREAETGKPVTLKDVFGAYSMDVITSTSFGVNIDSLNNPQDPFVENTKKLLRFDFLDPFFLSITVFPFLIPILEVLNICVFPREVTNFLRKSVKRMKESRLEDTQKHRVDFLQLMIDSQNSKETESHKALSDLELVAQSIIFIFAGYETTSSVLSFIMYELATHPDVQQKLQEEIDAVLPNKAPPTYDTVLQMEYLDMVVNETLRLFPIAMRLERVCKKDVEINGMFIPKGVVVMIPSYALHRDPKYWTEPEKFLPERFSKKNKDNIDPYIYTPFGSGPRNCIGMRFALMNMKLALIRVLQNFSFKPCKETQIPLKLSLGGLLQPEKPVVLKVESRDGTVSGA
How it was run: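 Luminescent readout of luciferin produced by CYP3A4 (20 nM) dealkylation of Luciferin-PPXE, 25 uM (its KM). NADPH-driven reaction ran 60 min at RT after 10 min compound preincubation; data scaled to 57 uM ketoconazole as 100% inhibition.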

[9] = Confirmation and Secondary Assay for Modulators of Hemoglobin Beta Chain Splicing at IVS2 654 locus (AID 910); note: % of control where 0% means no effect
How it was run: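 HeLa cells stably carrying EGFP interrupted by mutant beta-globin IVS2-654 intron (CMV-driven) were treated with compound for 2 days at 37C; corrected splicing was scored as total peak GFP intensity per well (488 nm excitation, 500-520 nm emission).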

[10] = Confirmation and Secondary Assay for Modulators of Hemoglobin Beta Chain Splicing at IVS2 705 locus (AID 930);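 note: HeLa cells stably expressing the EGFP-705 splicing reporter; GFP fluorescence per well restored by corrected splicing of the IVS2-705 intron in EGFP; series mostly up to about 46 µM; % of control where 0% means no effect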
How it was run: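 HeLa cells stably carrying EGFP interrupted by mutant beta-globin intron 2 (IVS2-705) treated 2 days at 37C with compound; 500 nM antisense PNA as control. Correct splicing read as total peak GFP intensity per well by laser-scanning cytometry.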

[11] = target: Tumor susceptibility gene 101 protein (Homo sapiens) (UniProt Q99816); assay: qHTS Assay for Iinhibitors of HIV-1 Budding by Blocking the Interaction of PTAP/TSG101: Hit Validation (AID 651600); note: % is set by controls: 0 for no effect and ±100 for the full control effect; nearly all actives have a fitted effect of over 70% in size
Chain of Tumor susceptibility gene 101 protein (Homo sapiens) (Q99816 whole entry, looked up): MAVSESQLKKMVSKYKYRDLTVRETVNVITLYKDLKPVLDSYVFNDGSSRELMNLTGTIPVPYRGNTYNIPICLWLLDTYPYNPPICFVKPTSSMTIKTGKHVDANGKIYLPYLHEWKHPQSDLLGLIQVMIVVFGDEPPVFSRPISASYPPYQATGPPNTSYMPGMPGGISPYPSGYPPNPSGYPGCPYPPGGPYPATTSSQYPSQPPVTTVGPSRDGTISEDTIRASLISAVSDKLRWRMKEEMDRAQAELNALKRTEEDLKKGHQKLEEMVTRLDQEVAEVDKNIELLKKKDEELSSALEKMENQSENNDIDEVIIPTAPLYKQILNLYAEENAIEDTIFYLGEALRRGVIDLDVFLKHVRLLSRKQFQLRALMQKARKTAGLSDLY
How it was run: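 Measuring PTAP–Tsg101 interaction by FP: protein at 10 uM and fluorescent peptide at 50 nM (final), buffer 10 mM HEPES pH 7.5 with 0.15 M NaCl, 3 mM EDTA, 0.1 mM TCEP, 0.01% Tween 20; 20 min incubation, r.t.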

[12] = target: Glucocorticoid receptor (Homo sapiens) (UniProt P04150); assay: GR-GFP Redistribution (AID 450;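 active = compounds whose dose series gives a full or clear partial fitted curve of increased nuclear translocation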; note: potency is the fitted concentration of half-maximal effect); details: U2OS GR-GFP nuclear translocation, laser cytometry, 2 h
Chain of Glucocorticoid receptor (Homo sapiens) (P04150 whole entry, looked up, the tested form may be a part): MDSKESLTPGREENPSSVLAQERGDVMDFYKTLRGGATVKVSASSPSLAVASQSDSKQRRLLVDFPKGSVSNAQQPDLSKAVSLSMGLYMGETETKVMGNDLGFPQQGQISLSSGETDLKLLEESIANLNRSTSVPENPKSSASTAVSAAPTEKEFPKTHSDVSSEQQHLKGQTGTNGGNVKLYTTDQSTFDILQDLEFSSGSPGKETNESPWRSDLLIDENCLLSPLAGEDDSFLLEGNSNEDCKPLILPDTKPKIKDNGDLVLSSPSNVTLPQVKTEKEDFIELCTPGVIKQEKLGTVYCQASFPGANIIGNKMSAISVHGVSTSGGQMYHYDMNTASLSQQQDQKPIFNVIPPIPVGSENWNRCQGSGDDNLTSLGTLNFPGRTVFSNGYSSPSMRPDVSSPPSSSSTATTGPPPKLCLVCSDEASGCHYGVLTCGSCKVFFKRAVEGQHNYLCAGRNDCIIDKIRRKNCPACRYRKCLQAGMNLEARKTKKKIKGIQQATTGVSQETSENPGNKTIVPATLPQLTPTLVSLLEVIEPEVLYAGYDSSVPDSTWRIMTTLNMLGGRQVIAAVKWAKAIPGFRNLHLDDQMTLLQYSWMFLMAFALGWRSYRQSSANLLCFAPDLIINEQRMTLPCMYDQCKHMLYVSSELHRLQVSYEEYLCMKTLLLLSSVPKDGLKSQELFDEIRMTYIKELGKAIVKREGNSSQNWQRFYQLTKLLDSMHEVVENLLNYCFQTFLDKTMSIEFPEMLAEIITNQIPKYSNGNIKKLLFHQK

[13] = target: Glucocorticoid receptor (Homo sapiens) (UniProt P04150); assay: GR-EFC Redistribution (AID 451; calls by dose curve; note: potency is the fitted concentration of half-maximal effect); details: CHO-K1 GR-EFC translocation, beta-gal luminescence, 2 h
How it was run: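 CHO-K1 cells stably expressing nuclear-localized β-gal enzyme acceptor and GR fused C-terminally to the enzyme donor fragment; ligand-driven nuclear translocation restores β-gal by complementation. Compounds titrated up to 46 uM final, 2 h at 37 °C; luminescence read.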

[14] = target: Mitogen-activated protein kinase 10 (Mus musculus) (UniProt Q61831); assay: JNK3 AlphaScreen Assay (AID 530; active = well fitted curve in either direction with a large enough effect, not every such curve was filed as active;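 note: kinase came from lysate of stimulated human HepG2 cells; signal reports phosphorylation of biotinylated GST-cJun 1-79 at Ser73 with 10 µM ATP; series mostly up to about 57 µM; % is set by controls: 0 for no effect and ±100 for the full control effect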)
How it was run: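 Biotinylated GST-cJun(1-79) served as substrate for JNK3 in HepG2 lysates stimulated with IL-1beta and TNF-alpha. ATP was 10 uM final, pH 7.6. Ser73 phosphorylation was quantified by AlphaScreen (680 nm excitation).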

[15] = target: Cytochrome P450 2C9 (Homo sapiens) (UniProt P11712); assay: qHTS Assay for Inhibitors and Substrates of Cytochrome P450 2C9 (AID 883); note: potency is the fitted concentration of half-maximal effect; nearly all actives have a fitted effect of over 60% in size
Chain of Cytochrome P450 2C9 (Homo sapiens) (P11712 whole entry, looked up): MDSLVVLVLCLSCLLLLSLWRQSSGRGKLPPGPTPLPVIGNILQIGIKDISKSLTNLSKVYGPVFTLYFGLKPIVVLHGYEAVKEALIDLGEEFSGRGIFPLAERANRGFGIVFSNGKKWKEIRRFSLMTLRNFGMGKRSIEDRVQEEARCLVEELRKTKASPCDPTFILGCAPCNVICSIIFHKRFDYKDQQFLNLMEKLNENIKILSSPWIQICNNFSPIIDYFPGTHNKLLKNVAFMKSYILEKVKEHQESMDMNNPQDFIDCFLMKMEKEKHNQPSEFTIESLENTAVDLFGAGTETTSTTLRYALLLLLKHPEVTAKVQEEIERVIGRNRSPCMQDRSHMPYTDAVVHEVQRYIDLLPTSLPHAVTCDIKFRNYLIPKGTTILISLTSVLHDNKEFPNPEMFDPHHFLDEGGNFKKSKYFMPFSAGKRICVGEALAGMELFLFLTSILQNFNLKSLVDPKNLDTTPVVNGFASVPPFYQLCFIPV
How it was run: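 CYP2C9 deoxyluciferin hydroxylation, 37C, 60 min with NADPH regeneration; 10nM enzyme, 100uM Luciferin-H (KM). Glo detection reagent stopped reaction; luminescence normalized to sulphaphenazole (57uM) full inhibition.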

[16] = target: Cytochrome P450 3A4 (Homo sapiens) (UniProt P08684); assay: qHTS Assay for Activators of Cytochrome P450 3A4 (AID 885); note: nearly all actives have a fitted effect of over 65% in size
How it was run: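 CYP3A4 activity: Luciferin-PPXE O-dealkylation, 25uM substrate, 200mM KPO4, RT throughout. Read-out is luciferase luminescence; higher values reflect activation.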

[17] = target: DNA dC->dU-editing enzyme APOBEC-3G (Homo sapiens) (UniProt Q9HC16); assay: qHTS for inhibitors of Vif-A3G interactions: Validation (AID 588379); note: 0% is about no effect
Chain of DNA dC->dU-editing enzyme APOBEC-3G (Homo sapiens) (Q9HC16 whole entry, looked up): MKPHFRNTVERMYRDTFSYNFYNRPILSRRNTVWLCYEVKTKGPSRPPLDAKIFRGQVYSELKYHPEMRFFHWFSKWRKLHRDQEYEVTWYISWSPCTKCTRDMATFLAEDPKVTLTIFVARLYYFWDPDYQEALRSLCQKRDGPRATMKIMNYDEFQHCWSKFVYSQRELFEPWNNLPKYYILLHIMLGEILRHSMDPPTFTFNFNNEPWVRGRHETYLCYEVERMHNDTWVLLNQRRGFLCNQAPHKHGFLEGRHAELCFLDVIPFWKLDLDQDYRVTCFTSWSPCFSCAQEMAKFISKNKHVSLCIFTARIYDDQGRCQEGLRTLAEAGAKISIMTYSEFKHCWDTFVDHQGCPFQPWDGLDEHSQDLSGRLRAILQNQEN
How it was run: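 Yellow fluorescence (Ex 488, Em 500-530) of Vif-coexpressing HeLa A3G-eYFP cells, scanned by Acumen cytometer, reports blocked A3G degradation. Cells plated at 700/well overnight at 37 deg C before compound addition, then a further overnight compound incubation at 37 deg C.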

N/C(=N\N=C/c1ccc(-c2ccc(O)c(C(=O)O)c2)o1)N[N+](=O)[O-]
active: Potency [1] 4.78 µM
inactive: Potency [2] | Potency [3] | outcome [4]

O=c1[nH]c(=S)n(-c2ccc(Cl)cc2)c(O)c1C=Nc1ccc(N2CCOCC2)cc1
inactive: Potency [1] | Potency [3] | Potency [5] | outcome [4] | Potency [6]

COC(=O)C1C2c3ccccc3C(c3ccccc32)C1(C)C(=O)OC (centres undefined)
inactive: Potency [1] | Potency [2] | activation [3] 9.42% [at 17.1 µM, percent relative to cAMP agonist control] | activity change, negative = inhibition [4] 4.93% [at 30.8 µM]

O=[N+]([O-])c1ccc(CN2CC=C(c3ccccc3)CC2)cc1
inactive: Potency [1] | Potency [2] | activation [3] 0% [at 17.1 µM, percent relative to cAMP agonist control] | activity change, negative = inhibition [5] 0.463% [at 12.7 µM] | activation [6] 8.24% [at 30.8 µM]

Cc1cccc(N2C(=O)NC(=O)/C(=C\c3cc(C)n(-c4sc5c(c4C#N)CCCC5)c3C)C2=O)c1C
active: Potency [1] 30.1 µM
inactive: Potency [2] | Potency [3] | outcome [4]

O=c1[nH]c(=O)n(-c2cccc(F)c2)c(O)c1/C=C1\C=Nc2ccccc21
inactive: Potency [1] | Potency [3] | Potency [5] | outcome [4] | Potency [6]

CCOC(=O)[C@]12Cc3ccccc3[C@H]1N(Cc1ccccc1)C(=O)c1cc(OC)ccc12
inactive: Potency [1] | Potency [2] | activation [3] -5.98% [at 17.1 µM, percent relative to cAMP agonist control] | activity change, negative = inhibition [4] 2.15% [at 30.8 µM] | activation [6] 20.9% [at 30.8 µM]

O=c1nc(/C=C/c2ccc(Cl)cc2Cl)cc(C(F)(F)F)[nH]1
active: Potency [1] 44.7 µM
inactive: Potency [2] | activation [3] -2.31% [at 17.1 µM, percent relative to cAMP agonist control] | activity change, negative = inhibition [5] -10% [at 12.7 µM] | activation [6] 4.81% [at 30.8 µM]

CC(C)N1C(=O)/C(=C/C=C/c2ccco2)C(=O)N(Cc2ccco2)C1=O
inactive: Potency [1] | activation [3] 13% [at 17.1 µM, percent relative to cAMP agonist control] | activity change, negative = inhibition [5] 22.6% [at 12.7 µM] | activity change, negative = inhibition [4] 52.4% [at 30.8 µM]

O=c1[nH]c(=S)n(-c2ccccc2F)c(O)c1C=Nc1ccc(N2CCOCC2)cc1
inactive: Potency [1] | activation [3] 4.59% [at 17.1 µM, percent relative to cAMP agonist control] | activity change, negative = inhibition [5] -15.3% [at 12.7 µM] | activity change, negative = inhibition [4] -4.47% [at 30.8 µM] | activation [6] 32% [at 30.8 µM]

Cc1ccccc1N1C(=O)NC(=O)/C(=C\c2ccc3c(c2)CCCN3Cc2ccccc2)C1=O
active: Potency [7] 28.2 µM | Potency [1] 16.9 µM
inactive: Potency [2] | Potency [3] | outcome [4]

Cc1ccccc1OCC(=O)N1CCN(CCc2ccccn2)CC1
inactive: Potency [1] | Potency [3] | activity change, negative = inhibition [5] 1.52% [at 12.7 µM] | outcome [4] | Potency [6]

Cc1cccc(CN2C(=O)CN=C(c3ccccc3)c3ccccc32)c1
inactive: Potency [1] | Potency [3] | activity change, negative = inhibition [5] 15.3% [at 12.7 µM] | outcome [4]

CCCCCC1C(=O)O[C@H](C)[C@@H](NC(=O)c2cccc(NC=O)c2O)C(=O)OC(C)C1OC(=O)CC(C)C (some centres undefined)
inactive: Potency [9] | Potency [10] | Potency [1] | Potency [2] | Potency [3]
active: Potency [8] 7.94 µM

O=c1oc2ccccc2c(O)c1C(c1ccc([N+](=O)[O-])cc1)c1c(O)c2ccccc2oc1=O
inactive: Potency [2] | activation [3] 0% [at 17.1 µM, percent relative to cAMP agonist control] | activity change, negative = inhibition [4] -13.4% [at 30.8 µM]
active: Potency [1] 15.8 µM

Cc1cc(C=C(C#N)C#N)ccc1N1CCCC1
active: Potency [2] 100 µM | Potency [3] 112 µM | Potency [6] 28.2 µM
inactive: Potency [1] | outcome [4]

Cc1ccc(N)c(C(=O)c2ccc(Br)cc2)c1
inactive: Potency [1] | Potency [2] | Potency [5] | outcome [4]

COc1ccc(CN2C(=O)NC(=O)/C(=C/c3ccc([N+](=O)[O-])s3)C2=O)cc1
active: Potency [1] 9.53 µM
inactive: Potency [2] | Potency [3] | outcome [4]

CCN(CC)C(=O)Cn1cc(C=C2C(=O)N(C)C(=O)N(C)C2=O)c2ccccc21
active: Potency [1] 79.4 µM
inactive: Potency [11] | Potency [2] | activation [3] 4.19% [at 17.1 µM, percent relative to cAMP agonist control] | activity change, negative = inhibition [5] 3.22% [at 12.7 µM] | activity change, negative = inhibition [4] -5.5% [at 30.8 µM]

O=C1CN=C(c2ccccc2)c2cc(Cl)ccc2N1Cc1ccc(Cl)cc1
inactive: Potency [1] | Potency [3] | activity change, negative = inhibition [5] 1.14% [at 12.7 µM] | outcome [4]

CCCCC/C=C\C/C=C\C/C=C\C/C=C\CCCC(=O)Nc1ccc(O)cc1
active: Potency [15] 5.01 µM | Potency [8] 5.01 µM
inactive: Potency [12] > 46 µM | Potency [13] > 46 µM | outcome [14] | Potency [16] | outcome [17] | Potency [1] | Potency [2] | Potency [3] | Potency [5]
